Laboratory results taken from PubChem BioAssay AID1159606 (Sanford-Burnham Center for Chemical Genomics, 2016).
In all, about 360,000 compounds went through this assay and about 7,300 (2%) were called active. This is one part of a sample in which actives are shown more often than they occur. No stated cut-off is given here; in the data, active means inhibition above about 50%; inactive means the rest.

assay: inhibitors of TWEAK-Fn14 signaling, primary screen, luciferase reporter cells, uHTS (AID 1159606); conditions: TWEAK-stimulated Fn14 reporter cells, luciferase luminescence, 8 h; at 10 µM; hits give high values

Compound	inhibition
COc1cnc(SCc2ccc(Cl)c(Cl)c2)nc1Cl	-23.9% (inactive)
CC(=O)C1=C(C)NC(C)=C(C(C)=O)C1c1cn(-c2ccccc2)nc1-c1cccs1	-6.98% (inactive)
COc1ccc(C2CC(c3cccc(OC)c3)=NN2c2ccc(S(N)(=O)=O)cc2)cc1 (stereo not drawn)	-3.98% (inactive)
Nc1nc(SCC(=O)N2CCN(S(=O)(=O)c3ccc(Cl)cc3)CC2)n[nH]1	4.55% (inactive)
COc1ccccc1Cc1c(-c2ccc(Cl)cc2)nc2c3ccccc3ccn12	-9.82% (inactive)
CCCCNC(=O)OCCSCCS(=O)(=O)c1ccc(Cl)cc1	-5.78% (inactive)
CC(C)C[C@H](CO)Nc1nc(N(C)c2cccc(Cl)c2)c2ncn(C(C)C)c2n1	-0.23% (inactive)
COc1ccc(/C=C/c2noc(-c3ccccc3OC(C)=O)n2)cc1	48.5% (inactive)
Cc1ccc(-c2cn3cc(C)ccc3n2)cc1	105% (active)
COCc1cc(=O)[nH]c2cc(NC(=O)C(F)(F)F)c(C)cc12	6.5% (inactive)
Cc1ccc(OCC(=O)Nc2ccc(NC(=O)c3cccs3)cc2)c(C)c1	-68.7% (inactive)
COc1ccc(C(=O)O)cc1S(=O)(=O)NCc1cccnc1	16.8% (inactive)
CCCCCc1c(Cc2ccccc2)ncn1CCc1ccccc1OC	24.1% (inactive)
O=c1oc2ccccc2cc1-c1csc(Nc2ccc(O)cc2)n1	82.7% (active)
COc1ccc(CNC(=O)c2cc(C(=O)C3CC3)c[nH]2)cc1	-10.9% (inactive)
CCN(C(=O)Nc1cccc2ccccc12)c1ccccc1	11.9% (inactive)
Cn1ncc([N+](=O)[O-])c1C(=O)Nc1cc(Cl)ccc1Cl	-23.8% (inactive)
Cc1cccc(N2CCN(C(=O)CCS(=O)(=O)c3ccc4c(c3)NC(=O)C(C)S4)CC2)c1C (stereo not drawn)	50.6% (active)
O=C(OCC(=O)N1CCCC1)c1ccco1	70.7% (active)
Cc1cccc(NC(=S)NCCc2ccc(F)cc2)c1C	3.93% (inactive)
Cc1ccc(-c2cn3cc([N+](=O)[O-])ccc3n2)cc1	76.3% (active)
CNC(=O)c1ccsc1NC(=O)c1ccc(S(=O)(=O)N2CCc3ccccc32)cc1	54.5% (active)

Compound	inhibition
Cc1cc(C)c(S(=O)(=O)NN=C2c3ccccc3[C@H]3Cc4csc[n+]4[C@@H]23)c(C)c1	13.8% (inactive)
O=c1c2c(nc3nc[nH]n13)CCC2	1.33% (inactive)
COc1ccc(NC(=O)CN(C)C(=O)/C=C/c2cn(Cc3ccccc3)nc2-c2cccnc2)cc1	-11.2% (inactive)
CCC(C)N(C(=O)CSc1nnnn1-c1ccccc1OC)C1CCS(=O)(=O)C1 (stereo not drawn)	14.9% (inactive)
N#CCSc1nc(-c2ccccc2)nc2ccc(F)cc12	85.4% (active)
COc1ccc([C@H]2[C@H](C(C)=O)N3N=Cc4ccccc4C3C23C(=O)OC(C)(C)OC3=O)cc1 (stereo partly drawn)	10.5% (inactive)
COc1ccc(C2OC(CCc3ccccc3)Cc3[nH]c(=S)[nH]c(=O)c32)cc1 (stereo not drawn)	-31.7% (inactive)
COc1ccc2[nH]c3c(c2c1)CCN1C(=O)C(CC(=O)NCCCN(C)C)C[C@H](C(=O)N2CCOCC2)[C@@]31CCC1CCCC1 (stereo partly drawn)	-4.84% (inactive)
C=CCn1c(=NC(=O)c2cccs2)sc2cc(NC(C)=O)ccc21	-34.5% (inactive)
COc1ccc(NC(=O)C2Cc3c(-c4ccc(Cl)cc4)ccnc3O2)cc1 (stereo not drawn)	6.65% (inactive)
CC1(C)Oc2ccc3ccc(=O)oc3c2/C(=N/O)C1=O	3.76% (inactive)
O=C(Cn1cnc2cc([N+](=O)[O-])ccc2c1=O)NC(=O)NCc1ccccc1	-1.13% (inactive)
CCCCCCCCCCOC(=O)Cn1c(COc2ccc(C)cc2)[n+](C)c2ccccc21	76.3% (active)
COc1ccc(/C=C/C(=O)Nc2ccc(C)cc2)cc1S(=O)(=O)N1CCOCC1	-4.91% (inactive)
N/C(=N\OC(=O)c1ccc([N+](=O)[O-])cc1)c1ccccn1	77.4% (active)
Cc1cc(NS(=O)(=O)c2ccc(NC(=O)c3cccnc3)cc2)nc(C)n1	14.2% (inactive)
O=C(Cc1ccc(S(=O)(=O)N2CCOCC2)s1)Nc1ccc(Br)c(C(F)(F)F)c1	17.8% (inactive)
O=C(c1ccc2c(c1)N(Cc1ccc(F)cc1)C(=O)CS2)N1CCOCC1	-16.2% (inactive)
O=C(Nc1ccc(S(=O)(=O)N2CCCCCC2)cc1)c1c(F)cccc1F	2.17% (inactive)
Nc1nc2c(Br)ccc(Br)c2cc1C(=O)NCCc1ccccc1	14.3% (inactive)
Cc1ccc(OCC(=O)N2CCN(S(=O)(=O)c3ccc(Cl)s3)CC2)cc1C	10.7% (inactive)
COc1ccc(NC(=O)C(Br)C(C)C)cc1 (stereo not drawn)	-6.35% (inactive)

Compound	inhibition
CCCCCCN1C[C@@H](O)[C@H](n2cc(COC(=O)c3ccccc3)nn2)C[C@@H]1c1ccc(Cl)cc1	11.1% (inactive)
COc1ccc(NC(=O)CN2C(=O)NC(C)(c3ccccc3)C2=O)cn1 (stereo not drawn)	-0.71% (inactive)
CCOc1ccc(/C(O)=C2\C(=O)C(=O)N(c3ccc(OC)cc3)C2c2ccccc2[N+](=O)[O-])cc1 (stereo not drawn)	68.4% (active)
Cc1ccc2occ(/C=N/NC(=O)c3ccccc3C)c(=O)c2c1	70.5% (active)
CC(=O)NCC(=O)N(C)C(C(=O)Nc1ccc2c(c1)OCCO2)c1ccccc1 (stereo not drawn)	7.79% (inactive)
CCOc1ccc(S(=O)(=O)NCC2CCCO2)cc1 (stereo not drawn)	-13.5% (inactive)
Cc1ccc(Cn2cc(C(=O)NN)c(=O)c3ccc(F)cc32)cc1	-2.98% (inactive)
Cc1ccc(C)c(N2CCN(C(=O)CCCCCn3c(=S)[nH]c4ccc(N5CCOCC5)cc4c3=O)CC2)c1	88.1% (active)
COC(=O)[C@@]1(Cc2ccc(F)cc2)[C@H]2c3cc(C(=O)N(C)C)n(CCc4c[nH]c5ccc(OC)cc45)c3C[C@H]2CN1C(=O)c1ccccc1	34.5% (inactive)
CC(=O)Nc1cccc(C(=O)OCC(=O)c2ccc3c(c2)OCO3)c1	81.9% (active)
Cc1ccc(C)c(N2CCN(C(=O)CCCn3c(=O)c4cccn4c4cccnc43)CC2)c1	-17.6% (inactive)
N#CC1=C(N)OC2=C(C(=O)CCC2)C1C1CC=CCC1 (stereo not drawn)	24.8% (inactive)
O=C(CCl)NNc1cccc(Cl)n1	-23.4% (inactive)
O=C1c2ccccc2C(=O)N1CC1c2ccccc2CCN1S(=O)(=O)c1ccccc1 (stereo not drawn)	4.13% (inactive)
O=C1c2ccccc2C(c2nc3ccccc3[nH]2)N1c1ccccc1 (stereo not drawn)	20.9% (inactive)
O=C(CSc1nnc(-c2cccnc2)n1Cc1ccco1)c1ccc(Cl)c(Cl)c1	62.2% (active)
CCC1CCc2c(sc(NC(C)=O)c2C#N)C1 (stereo not drawn)	-8.64% (inactive)
CC(=NC1CCN(Cc2ccccc2)CC1)c1c(O)[nH]c(=O)[nH]c1=O	0.57% (inactive)
CCN(CC)CCNC(=O)c1ccc(NS(=O)(=O)c2ccc3c(c2)OCCO3)cc1	2.79% (inactive)
CCc1nc2ccc(C(=O)Nc3cc(-c4ccccc4)ccc3OC)cn2c1N(CC)CC(=O)N(C)C	9.07% (inactive)
COCCn1c(C)cc(C(=O)COC(=O)CNC(=O)c2ccco2)c1C	5.04% (inactive)
CCOc1ccc(CCN2C(=O)C(=O)N([C@@H](CC(C)C)CN3CCC[C@H]3CN3C(=O)C(=O)NC[C@@H]3Cc3ccccc3)C[C@@H]2CC(C)C)cc1	18.1% (inactive)

Compound	inhibition
CC(=O)C1=C(C)NC2=C(C(=O)CC(C)(C)C2)C1C (stereo not drawn)	16% (inactive)
CCC(=O)N1Cc2cc(C(=O)NCc3cccc(F)c3)nc(-c3cccc(C4=CCCC4)c3)c2[C@H]1CCO	-7.06% (inactive)
C[C@H]1CN([C@@H](C)CO)C(=O)CCCn2cc(nn2)CO[C@@H]1CN(C)S(=O)(=O)c1ccc(-n2cccn2)cc1	-16.6% (inactive)
Cc1cc(=O)oc2c3c(cc(OCC(=O)NCC(O)c4ccccc4)c12)OC(C)(C)CC3 (stereo not drawn)	-0.31% (inactive)
CCN(CCn1cccn1)C(=O)CC1C(=O)NCCN1Cc1cccc(OC)c1OC (stereo not drawn)	68.3% (active)
O=C(NCc1ccccc1)C1c2ccccc2OCC(=O)N1C1CC1 (stereo not drawn)	4.34% (inactive)
CCCCc1cc(=O)oc2c(C)c(OCC(=O)N3CCC(C(N)=O)CC3)ccc12	-5.28% (inactive)
COC(=O)C(C)N(C#N)c1nc(C)nc(C)n1 (stereo not drawn)	-3.55% (inactive)
O=C(CSC(=S)N1CCOCC1)c1ccccc1	71.9% (active)
C=CCC[C@H](CCCCC)OC(=O)/C=C/[C@H](O)[C@@H](O)C[C@@H](O)CC=C	2.69% (inactive)
COc1cccc(N2CCN(C(=O)Nc3ccc4c(c3)NC(=O)CO4)CC2)c1	8.92% (inactive)
Cc1cc(C(=O)COC(=O)CNC(=O)c2ccc(F)cc2)c(C)n1Cc1ccco1	71.8% (active)
O=c1c2sccc2nc(SCc2cc(=O)n3ccccc3n2)n1-c1ccc(Br)cc1	-8.13% (inactive)
Cc1ccc2oc(=O)c3cnn(CC(=O)N4CCCCCC4)c3c2c1	-7.9% (inactive)
S=C(c1ccc(-c2ccccc2)o1)N1CCCCC1	-8.48% (inactive)
COCCNc1nc(Nc2ccccc2Cl)c2sc(-c3ccccc3)cc2n1	-18.2% (inactive)
c1ccc(-c2noc(-c3cccs3)n2)nc1	76.2% (active)
O=C(Nc1sc2c(c1-c1nc3ccccc3[nH]1)CCCC2)C1CC1	-8.49% (inactive)
CCCC1C(=O)N2C(N(C)C)=Nc3ccc(C)cc3N2C1=O (stereo not drawn)	-18.1% (inactive)
COc1ccccc1/C=C/C1=NC(=C\N(C)C)/C(=O)O1	-17.3% (inactive)
O=C1c2ccncc2C(=O)N1C1CCCCC1	-3.74% (inactive)
CC(C)(C)c1ccc(C(=O)NCC(=O)OCN2C(=O)c3ccccc3C2=O)cc1	-8.88% (inactive)
